According to PubChem BioAssay (NCATS):
Results filed as inconclusive are left out. Where a call stands in place of a potency, no number is given. Active and inactive are the calls of the source. The call rests on the fitted dose curve; in most records, active means well fitted curve in the direction sought with a large enough effect; inconclusive means small, poorly fitted or top-dose-only effect, or another doubt; inactive means no such curve, though single readings can be large; an effect the other way counts as inactive or inconclusive.

Key:
[1] = qHTS assay for measurement of the activity of small molecule inhibitors on Zika virus induced Caspase-3 activity in human iPSC derived neural progenitor cells (hNPCs) (AID 1224857); further: nearly all actives have a fitted effect of over 65% in size
Method in brief: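 Pretreat hNPCs with compound 1 h; infect ZIKV 2 FFU/cell; 6 h 37 C, 5% CO2; Caspase-Glo 3/7, 30 min RT; luminescence; normalize to no-virus and virus-only wells.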

[2] = qHTS assay for measurement of the activity of small molecule inhibitors on Zika virus induced Caspase-3 activity in human astrocytoma cells (AID 1224859)
Method in brief: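 Human SNB-19 astrocytoma cells in RPMI 1640 with 10% FBS receive compound one hour ahead of Zika virus at 2 FFU/cell. After 6 h infection, caspase-3/7 activity is detected by Caspase-Glo luminescence.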

[3] = qHTS assay to identify small molecule inhibitors of chordoma cells - UCH-1 (AID 1259355); further: nearly all actives have a fitted effect of over 55% in size; further: potency means the concentration at half of the fitted maximal effect; series mostly up to about 46 µM
Method in brief: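 A 48hr growth-inhibition format: each drug tested at 15 concentrations together with added auranofin, camptothecin, doxorubicin, rubitecan and topotecan, with cell viability quantified as CellTiter-Glo luminescence.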

[4] = qHTS assay to identify small molecule inhibitors of chordoma cells - UCH-2 (AID 1259356); further: potency means the concentration at half of the fitted maximal effect
[5] = P-glycoprotein substrates identified in KB-8-5-11 adenocarcinoma cell line, qHTS therapeutic library screen (AID 1346987); further: nearly all actives have a fitted effect of over 65% in size; further: potency means the concentration at half of the fitted maximal effect
Method in brief: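 Human cervical adenocarcinoma KB-8-5-11 cells, selected in colchicine to over-express P-gp and assayed without it, were exposed for 72 h to titrated compounds. An ATP-based luminescent viability signal gave AC50.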

| SMILES | outcome [1] | outcome [2] | Potency [3] | Potency [4] | Potency [5] |
| --- | --- | --- | --- | --- | --- |
| CN(C)C/C=C(/c1ccc(Br)cc1)c1cccnc1 | inactive | inactive | inactive | inactive | – |
| C[n+]1cc2c3c(ccc2c2ccc4cc5c(cc4c21)OCO5)OCO3 | inactive | inactive | 12.6 µM (active) | 13 µM (active) | – |
| Cc1cccc(C)c1NC(=O)C(C)N (stereo not drawn) | inactive | inactive | inactive | inactive | – |
| CCN(CC)CCOCCOC(=O)C1(c2ccccc2)CCCC1 | inactive | inactive | inactive | inactive | – |
| O=C(CCCN1CCC(O)(c2cccc(C(F)(F)F)c2)CC1)c1ccc(F)cc1 | inactive | inactive | inactive | inactive | – |
| COC(=O)C1=C(C)NC(C)=C(C(=O)OCCN(C)Cc2ccccc2)C1c1cccc([N+](=O)[O-])c1 (stereo not drawn) | inactive | inactive | inactive | inactive | – |
| CN(C)CCCN1c2ccccc2Sc2ccc(C(F)(F)F)cc21 | inactive | inactive | inactive | inactive | – |
| CN(C)C(=O)Oc1ccc[n+](C)c1 | inactive | inactive | inactive | inactive | – |
| CC1=NS(=O)(=O)c2cc(Cl)ccc2N1 | inactive | inactive | inactive | inactive | – |
| CC1=C(C)C(=O)C(CCCCC#CCCCC#CCO)=C(C)C1=O | inactive | inactive | inactive | inactive | – |
| COc1ccc(CCN(C)CCCC(C#N)(c2cc(OC)c(OC)c(OC)c2)C(C)C)cc1OC (stereo not drawn) | inactive | inactive | inactive | inactive | – |
| CC[N+](C)(C)c1cccc(O)c1 | inactive | inactive | inactive | inactive | – |
| NC(N)=N/N=C/c1c(Cl)cccc1Cl | inactive | inactive | inactive | inactive | – |
| CSc1ccc(C(=O)c2[nH]c(=O)[nH]c2C)cc1 | inactive | inactive | inactive | inactive | – |
| CCc1cccc(N(C)C(N)=Nc2cccc3ccccc23)c1 | inactive | inactive | inactive | inactive | – |
| CN(C)CC[C@@H](c1ccc(Br)cc1)c1ccccn1 | inactive | inactive | inactive | inactive | – |
| CCOC(=O)C1=C(C)NC(C)=C(C(=O)OC)C1c1cccc([N+](=O)[O-])c1 (stereo not drawn) | inactive | inactive | inactive | inactive | – |
| CC(C)NCC(O)c1cc(O)cc(O)c1 (stereo not drawn) | inactive | inactive | inactive | inactive | – |
| CCCCNC(=O)NS(=O)(=O)c1ccc(C)cc1 | inactive | inactive | inactive | inactive | – |
| COc1ccc2c(c1OC)C(=O)O[C@@H]2[C@H]1c2c(cc3c(c2OC)OCO3)CCN1C | inactive | inactive | inactive | inactive | – |
| CCOC(=O)c1cnc2c(cnn2CC)c1NN=C(C)C | inactive | inactive | inactive | inactive | – |

| SMILES | outcome [1] | outcome [2] | Potency [3] | Potency [4] | Potency [5] |
| --- | --- | --- | --- | --- | --- |
| CCC(=O)c1ccc2c(c1)N(CCCN(C)C)c1ccccc1S2 | inactive | inactive | inactive | inactive | – |
| CN(C(=O)CCCOc1ccc2[nH]c(=O)ccc2c1)C1CCCCC1 | inactive | inactive | inactive | inactive | – |
| COCCCC/C(=N\OCCN)c1ccc(C(F)(F)F)cc1 | inactive | inactive | inactive | – | – |
| Cc1nc2ccccn2c(=O)c1CCN1CCC(C(=O)c2ccc(F)cc2)CC1 | inactive | inactive | inactive | inactive | – |
| CN(C)CC/C=C1\c2ccccc2COc2ccccc21 | inactive | inactive | inactive | inactive | – |
| OCCN1CCN(CCCN2c3ccccc3C=Cc3ccccc32)CC1 | inactive | inactive | inactive | – | – |
| Cc1nc2sccn2c(=O)c1CCN1CCC(=C(c2ccc(F)cc2)c2ccc(F)cc2)CC1 | inactive | inactive | inactive | inactive | – |
| C[C@]12CCC(=O)C=C1CC[C@@H]1[C@@H]2CC[C@@]2(C)[C@H]1CC[C@]2(O)C(=O)CO | inactive | inactive | inactive | inactive | – |
| CCCCNc1c(C(=O)OCC)c(C)nc2c1cnn2CC | inactive | inactive | inactive | inactive | – |
| Cc1ccc(/C(=C\CN2CCCC2)c2ccccn2)cc1 | inactive | inactive | inactive | inactive | – |
| CN(C)CCN(Cc1cccs1)c1ccccn1 | inactive | inactive | inactive | inactive | – |
| c1cnc(N2CCN(Cc3ccc4c(c3)OCO4)CC2)nc1 | inactive | inactive | inactive | inactive | – |
| CN(C)CCCN1c2ccccc2Sc2ccccc21 | inactive | inactive | inactive | inactive | – |
| CN1CCN(C2=Nc3ccccc3Oc3ccc(Cl)cc32)CC1 | inactive | inactive | inactive | inactive | – |
| CCn1cc(C(=O)O)c(=O)c2cc3c(cc21)OCO3 | inactive | inactive | inactive | inactive | inactive |
| CCN1CCc2nc(N)oc2CC1 | inactive | inactive | inactive | inactive | inactive |
| Brc1c(NC2=NCCN2)ccc2nccnc12 | inactive | inactive | inactive | inactive | inactive |
| COc1cc(Cc2cnc(N)nc2N)cc(OC)c1OC | inactive | inactive | inactive | inactive | inactive |
| CCN(CC)CC(=O)Nc1c(C)cccc1C | inactive | inactive | inactive | inactive | inactive |
| CCN(CC)CCCN(c1ccccc1)C1Cc2ccccc2C1 | inactive | inactive | 31.6 µM (active) | 23.1 µM (active) | 10.3 µM (active) |
